# Assay outcomes (PubChem BioAssay)
# Only some compounds are listed: those with a hit (about 5% of all), similar ones and a draw of the others.
# ALR inh: human ALR oxidase inhibition via reduced H2O2 | P55789 | purified ALR, DTT oxidation, H2O2 HRP-luminol luminescence | inhibition, % (test concentration not listed) | hit rate 3.8% among 290,000;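 active means mean replicate inhibition above about 79%, with every replicate also reaching it, limit read from the data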
# PREPL inh: inhibits the human prolyl oligopeptidase-like enzyme; recombinant PREPL, fluorescence polarization activity-based probe; AID 2751; hit rate 0.68% among 320,000; Q4J6C6; inhibition, % at 5.96 µM; in the data active means inhibition above about 43%;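 further: 0% = enzyme with DMSO and 100% = wells lacking enzyme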
# CHT PAM: human CHT allosteric activation; Q9GZV3; hit rate 0.49% among 310,000; AID 488977; B-score at 10 µM; CHT-expressing cells, membrane potential dye, choline EC20; active compounds read high; LV-AA mutant CHT in HEK293 cells;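 active means initial fluorescence not abnormally high and integrated response B-score, plate-corrected, over 3 SD above library mean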
# Target sequence (Q9GZV3 whole entry, looked up): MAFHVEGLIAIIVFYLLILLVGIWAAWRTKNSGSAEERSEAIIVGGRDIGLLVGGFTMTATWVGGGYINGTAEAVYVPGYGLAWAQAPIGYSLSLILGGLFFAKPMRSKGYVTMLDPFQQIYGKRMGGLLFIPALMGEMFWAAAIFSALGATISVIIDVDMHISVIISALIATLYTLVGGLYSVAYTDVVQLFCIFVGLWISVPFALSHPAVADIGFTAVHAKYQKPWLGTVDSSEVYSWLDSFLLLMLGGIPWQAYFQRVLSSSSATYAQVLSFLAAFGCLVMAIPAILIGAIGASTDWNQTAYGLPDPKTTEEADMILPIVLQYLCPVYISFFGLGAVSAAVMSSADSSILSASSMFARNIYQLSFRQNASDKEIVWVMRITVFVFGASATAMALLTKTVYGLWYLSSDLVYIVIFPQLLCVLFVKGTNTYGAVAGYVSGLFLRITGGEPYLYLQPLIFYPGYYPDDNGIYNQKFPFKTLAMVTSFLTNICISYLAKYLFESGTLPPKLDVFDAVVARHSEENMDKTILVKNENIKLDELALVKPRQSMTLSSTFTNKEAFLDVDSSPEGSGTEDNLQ
# CHT block: inhibits the human high affinity choline transporter; Q9GZV3; B-score at 10 µM; CHT-expressing cells, membrane potential dye, choline response; active compounds read low; hit rate 0.86% among 310,000;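 active means B-score over 3 SD under the library average, and starting fluorescence ratio not unusually high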;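 further: choline stimulus applied at its EC90 after an EC20 pre-addition; B-score computed on integrated fluorescence ratio after choline addition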
# AI-2 QS mod: Vibrio harveyi AI-2 quorum sensing modulation; Vibrio harveyi JMH597 AI-2 luminescence/OD600 ratio, 9 h; active compounds read low; strain lacks LuxN and CqsS sensors; 0 = neutral-control median; activity change, % at 7.5 µM; hit rate 0.4% among 300,000; AID 2094; in the data active means activity change below about -75%, passing the limit was not always enough;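 further: luminescence divided by OD600 gain over 9 h not by final OD600 alone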
# * = called active by the depositor; i = inactive; / = not tested or not shown.
SMILES,ALR inh,PREPL inh,CHT PAM,CHT block,AI-2 QS mod
COc1cc(C2N(Cc3ccccc3)CCN2Cc2ccccc2)ccc1OC(C)=O,9,-2,i,i,8
Cc1ccc(-c2nc(CS(=O)CC(=O)NCCCc3ccccc3)c(C)o2)cc1 (stereo not given),98*,-19,i,i,9
COc1cccc(CNc2nc3ccccc3n2CCN2CCCCC2)c1,99*,33,i,i,17
Cc1ccc(OCCn2cc(/C(N)=N/O)c3ccccc32)cc1C,78*,22,i,i,-3
Cc1cc(N2CCCC2)nc2ccc(NC(=S)NCCCN3CCC(C)CC3)cc12,70,29,i,-7.9*,22
CN1CCN(c2nc(N3CCN(c4ccccc4)CC3)ncc2F)CC1,99*,3,i,i,-1
COc1ccc(Nc2cc(C)c3ccc(O)cc3n2)cc1,99*,14,i,i,34
CN(CC(=O)Nc1ccccc1Cl)C(=O)COC(=O)/C=C/c1cccc(C(F)(F)F)c1,/,15,/,/,/
CSCCC(NC(=O)COc1ccccc1)C(=O)N1CCN(C(C)=O)CC1 (stereo not given),-2,11,i,i,14
Cc1ccccc1C(=O)N=c1c(C#N)cc2c(=O)n3cccc(C)c3nc2n1Cc1ccco1,8,7,i,i,2
O=C(O)CCN1C(=O)/C(=C\c2cccc(OCc3ccccc3)c2)SC1=S,-3,-21,i,i,21
COc1ccccc1-c1cc(-c2ccc(O)cc2)nc(N)c1C#N,96*,9,i,i,-17
CCCCNC(=O)CS(=O)Cc1nc(-c2cccs2)oc1C (stereo not given),98*,6,i,i,13
O=C(Cc1ccc(F)cc1)Nc1ccc(Cl)cn1,/,-5,i,i,5
Oc1ccc(-c2[nH]ncc2-c2cnn(-c3ccccc3)c2)c(O)c1,98*,19,i,i,-7
O=C(CN1CCN(Cc2ccccc2)CC1)N/N=C/c1cccnc1,-1,1,i,i,0
COc1cc(/C=N/Nc2nc(N3CCCC3)nc(N3CCCC3)n2)ccc1O,99*,6,i,i,18
Cc1cc(C)nc(NS(=O)(=O)c2ccc(NC(=O)c3cc(-c4ccccc4)nc4ccccc34)cc2)n1,0,-2,i,i,55
O=C(CSc1nnc2ccccn12)NNC(=O)c1ccc(Cl)cc1,2,12,i,i,19
O=C(CN1CCN(c2ccc(F)cc2)CC1)OCc1ccccc1,92*,-34,i,i,25
COc1ccc(C(=O)NC(=S)NNC(=O)CNC(=O)C2CCCCC2)cc1,99*,1,i,i,48
Cc1cc(C)cc(C(=O)NCC(=O)OCC(=O)NCC(F)(F)F)c1,-8,7,i,i,24
NC(=O)C1CCN(C(=O)CSc2nc3ccccc3s2)CC1,98*,3,i,i,8
COc1ccc(/C(N)=N/OC(=O)c2ccco2)cc1OC,-5,14,i,i,0
COc1ccc(NC(=O)/C(C#N)=C\c2ccc(N3CCOCC3)o2)cc1,80*,19,i,i,9
SMILES,ALR inh,PREPL inh,CHT PAM,CHT block,AI-2 QS mod
Cc1ccc2c(c1)c1c3n2CCN(C(=O)CN2CCN(C)CC2)C3CCC1 (stereo not given),91*,36,i,i,-5
Cc1nnc(SCC(=O)Nc2ccc(O)cc2)c2ccccc12,0,-1,i,i,34
O=C(Nc1cccc(C(F)(F)F)c1)C(Sc1cccc[n+]1[O-])c1ccccc1 (stereo not given),78*,-7,i,i,33
COc1cc(/C=N/NC(=O)CNC(=O)c2ccncc2)ccc1O,99*,1,i,i,30
CC1=CC(C)(C)Nc2ccc(OC(=O)CN3C(=O)CCC3=O)cc21,99*,-2,i,i,10
O=C(CSC1=NCCS1)NC(NC(=O)CSC1=NCCS1)c1ccccc1,3,0,i,i,-1
COc1ccccc1Nc1c2c(nc3ccccc13)CCC2,99*,-4,i,i,13
CC(C)c1ccc(NCCC(=O)c2cccs2)cc1,/,12,i,i,-64
CCCCC(=O)/C=C/n1c(=S)oc2ccccc21,53,0,i,i,-90*
CC(=O)C[C@@H](O)CC(=O)[C@@H]1OC(=O)[C@@H](C)CCCCc2ccccc21,/,3,/,/,/
